According to PubChem BioAssay:

How the values were obtained:
[1] = system: Human papillomavirus type 1a protein E7 (residues 44-93); assay: HPV1a E7 fragment binders on microarrays, primary screen, biochemical, small-molecule microarray, residues 44-93, 635 nm fluorescence (AID 1108); settings: small-molecule microarray binding, fluorescence 635 nm; higher = more signal;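 further: E7 fragment applied at 1 µg/mL in TBST for 1 h at 4 C; score combines spot fluorescence with its signal to noise ratio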
[2] = modulators of HCV replicon luciferase signal, primary screen, HCV replication inhibitor project, Huh7 cells, luciferase reporter (AID 1109); settings: 48 h, higher = more signal;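 further: huh7 hepatoma cells harbouring a luciferase neomycin HCV replicon reporter; luciferase luminescence as measure of HCV replicon replication; test concentration not given here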
[3] = molecular target: Left-right determination factor 2 (Homo sapiens) (UniProt O00292); assay: LEFTY2 binders on small-molecule microarrays, primary screen, biochemical, small-molecule microarray, 635 nm fluorescence scan (AID 1110); settings: LEFTY2 binding, higher = more signal
Left-right determination factor 2 (Homo sapiens), sequence (O00292 whole entry, looked up): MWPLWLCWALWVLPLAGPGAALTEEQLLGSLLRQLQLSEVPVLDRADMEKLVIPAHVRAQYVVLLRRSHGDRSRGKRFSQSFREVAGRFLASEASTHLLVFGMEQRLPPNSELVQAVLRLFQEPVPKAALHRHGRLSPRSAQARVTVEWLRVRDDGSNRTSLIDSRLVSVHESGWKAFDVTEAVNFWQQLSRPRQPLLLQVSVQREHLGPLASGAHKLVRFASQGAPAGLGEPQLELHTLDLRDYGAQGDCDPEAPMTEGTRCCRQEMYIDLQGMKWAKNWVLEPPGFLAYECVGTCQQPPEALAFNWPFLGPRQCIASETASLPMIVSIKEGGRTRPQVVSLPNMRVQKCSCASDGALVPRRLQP

[4] = molecular target: Calmodulin-1 (Homo sapiens) (UniProt P0DP23); assay: CALM1 binders on microarrays, EGTA buffer, profiling panel, biochemical, small-molecule microarray, Cy5-labelled CALM1 (AID 1111); settings: Cy5-CALM1 binding fluorescence, higher = more signal;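 further: labelled calmodulin applied in Tris saline Tween buffer holding calcium plus EGTA and DTT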
[5] = molecular target: Calmodulin-1 (Homo sapiens) (UniProt P0DP23); assay: calcium-bound CALM1 binders on microarrays, profiling panel, artefact control for SMM control-protein annotation, biochemical, small-molecule microarray, Cy5-labelled CALM1, plus calcium (AID 1112); settings: Cy5-CALM1 binding fluorescence, higher = more signal;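 further: score merges spot fluorescence with signal to noise from triplicate slides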
[6] = small-molecule microarray binders of probe aWnt5a, primary screen, biochemical, biotinylated probe, 635/667 nm fluorescence (AID 1113); settings: higher = more signal;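 further: score merges 667 nm fluorescence intensity with signal-to-noise per printed feature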
[7] = small-molecule microarray binders of probe aShh, primary screen, biochemical, biotinylated probe, 635/667 nm fluorescence (AID 1114); settings: higher = more signal;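 further: probe is biotin-labelled aShh protein from a stem cell growth factor screen; measures binding of labelled protein to compounds printed on the slide; score merges feature fluorescence at 667 nm with signal-to-noise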
[8] = small-molecule microarray binders of probe aNog, primary screen, biochemical, biotinylated probe, 635/667 nm fluorescence (AID 1115); settings: higher = more signal;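 further: probe is biotinylated aNog protein used at 0.15 µg/mL for 1 h at 4 C; z-score combines 667 nm fluorescence of each spot with its signal to noise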
[9] = molecular target: Torsin-1A-interacting protein 1 (Homo sapiens) (UniProt Q5JTV8); assay: LAP1 binders from COS7 cell lysate, primary screen, small-molecule microarray, 635/667 nm fluorescence (AID 1116); settings: COS7-hLAP1 lysate binding, 635 nm fluorescence, higher = more signal
Torsin-1A-interacting protein 1 (Homo sapiens), sequence (Q5JTV8 whole entry, looked up): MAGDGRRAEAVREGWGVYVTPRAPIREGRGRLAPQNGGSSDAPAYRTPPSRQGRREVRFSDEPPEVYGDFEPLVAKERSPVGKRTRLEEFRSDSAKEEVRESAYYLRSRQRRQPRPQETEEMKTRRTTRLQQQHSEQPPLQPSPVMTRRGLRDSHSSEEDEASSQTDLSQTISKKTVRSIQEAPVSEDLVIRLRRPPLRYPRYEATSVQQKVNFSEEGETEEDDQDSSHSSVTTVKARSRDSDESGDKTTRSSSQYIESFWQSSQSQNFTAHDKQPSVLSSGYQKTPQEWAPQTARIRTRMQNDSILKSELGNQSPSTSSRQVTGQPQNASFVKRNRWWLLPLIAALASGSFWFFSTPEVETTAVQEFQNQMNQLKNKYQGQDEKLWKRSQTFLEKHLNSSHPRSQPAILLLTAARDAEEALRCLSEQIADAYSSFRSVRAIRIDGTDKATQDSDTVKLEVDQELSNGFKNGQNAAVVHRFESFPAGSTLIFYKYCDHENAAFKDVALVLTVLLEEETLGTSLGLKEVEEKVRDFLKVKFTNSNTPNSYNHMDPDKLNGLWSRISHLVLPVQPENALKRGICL

[10] = molecular target: Alpha-bungarotoxin (Bungarus multicinctus) (UniProt P60615); assay: alpha-bungarotoxin binders on microarray, profiling panel, artefact control for SMM control protein annotation, biochemical, small-molecule microarray, Alexa647 label, 635/667 nm fluorescence (AID 1117); settings: alpha-BTX-A647 binding fluorescence, higher = more signal
Alpha-bungarotoxin (Bungarus multicinctus), sequence (P60615 whole entry, looked up): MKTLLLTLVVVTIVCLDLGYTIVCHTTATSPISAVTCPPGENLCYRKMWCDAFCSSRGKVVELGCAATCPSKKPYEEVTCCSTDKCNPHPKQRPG

Row | Compound | composite z-score [1] | z-score [2] | composite z-score [3] | composite z-score [4] | composite z-score [5] | composite z-score [6] | composite z-score [7] | composite z-score [8] | composite z-score [9] | composite z-score [10]
1 | COc1cc(NN2C(C(O)c3ccc(I)cc3)C=CC3C(=O)N(c4ccccc4)C(=O)C32)cc(OC)c1OC (stereo not given) | 1.46 | -0.573 | 0.391 | 1.85 | 0.663 | 0.136 | 0.213 | 1.23 | 1.64 | 1.68
2 | CO[C@H]1O[C@H](CO)[C@@H](OC(=O)CCc2ccccc2)[C@H](OC(=O)c2cc3ccccc3[nH]2)[C@H]1OC(=O)c1cc2ccccc2[nH]1 | 1.34 | -3.2 | 0.817 | 1.65 | 0.193 | 0.055 | -0.138 | 0.248 | 1.21 | 0.889
3 | COc1ccc(C#Cc2ccc3c(c2)[C@]2(C(=O)N3)[C@H](c3ccc(OCCO)cc3)N3[C@H](c4ccccc4)[C@H](c4ccccc4)OC(=O)[C@H]3[C@@H]2C(=O)N2CCc3cc(OC)c(OC)cc3C2)cc1 | 1.33 | -1.23 | 0.461 | 1.08 | 0.684 | -0.0215 | 0.0589 | -0.155 | 0.168 | 0.841
4 | CCOC(=O)C1=CC[C@@H](c2ccccc2)N(S(=O)(=O)c2ccc(C)cc2)[C@H]1c1cccc(OC)c1 | 1.09 | -1.96 | 0.177 | 0.0295 | 0.622 | 0.0422 | 0.0898 | 0.266 | 0.854 | 1.3
5 | C=CCC(OC(C)=O)[C@@H]1[C@@H](N(Cc2cc3ccccc3o2)C(=O)c2ccc(-c3ccccc3)cc2)c2cc(OCCCO)ccc2N1C(=O)Cc1ccc(OC)cc1 (stereo not given in full) | -0.401 | -1.46 | 0.0189 | -0.184 | 0.464 | -0.0758 | -0.335 | -0.216 | -0.195 | -0.17
6 | NCCCCCNC(=O)[C@@H]1C[C@@H]2C(=O)N3CCC[C@H]3C(=O)N2[C@@H]1c1ccc(O)cc1 | 1.31 | -0.837 | 0.732 | 1.09 | 1.12 | 0.216 | 0.163 | -0.477 | 1.05 | 0.494
7 | C=CCNC(=O)[C@@H]1[C@H]2C(=O)O[C@H](c3ccccc3)[C@H](c3ccccc3)N2[C@H](c2ccc(O)cc2)[C@@]12C(=O)Nc1ccc(C#CCC(C(=O)OC)C(=O)OC)cc12 | 1.31 | -2.11 | -0.0742 | -0.0406 | 0.0221 | -0.147 | -0.2 | 0.187 | 0.411 | 0.388
8 | CN1C(=O)C2C=CC(C(O)c3cc(C(F)(F)F)cc(C(F)(F)F)c3)N(Nc3ccccc3)C2C1=O (stereo not given) | 0.792 | -1.08 | -0.715 | 0.345 | -0.151 | -0.0346 | -0.138 | 0.369 | 1.68 | 0.0299
9 | COCCOC(=O)N1C(=O)[C@@]2(c3cc(C#CC4=CCCCC4)ccc31)[C@H](c1ccc(O)cc1)N1[C@H](c3ccccc3)[C@H](c3ccccc3)OC(=O)[C@H]1[C@@H]2C(=O)NC[C@H](O)c1ccccc1 | 1.39 | -1.66 | 0.623 | 0.713 | 0.135 | 0.0324 | 0.296 | -0.614 | 1.39 | 0.791
10 | CC(=O)NCCCC[C@@H]1NC(=O)[C@H]2C[C@@H](C(=O)NCCCCCNC(=O)CS)[C@@H](c3cccc(OCCO)c3)N2C1=O | 0.0676 | 0.217 | 0.0794 | 0.232 | 0.202 | -0.157 | -0.147 | -0.158 | 0.868 | 0.389
11 | Cc1ccc(C(C)CC(O)C2C=CC3C(=O)N(c4ccccc4)C(=O)C3N2Nc2ccc(C#N)cc2)o1 (stereo not given) | 1.42 | 0.0453 | 0.168 | 1.48 | 0.314 | -0.0044 | 0.138 | 0.526 | 1.16 | 1.17
12 | C=CCN1C(=O)[C@]2(O[C@H](CCO)[C@@H]([Si](C)(C)c3ccc(OC)cc3)[C@@H]2C)c2cc(N3C(=O)COc4ccccc43)ccc21 | 1.32 | -5.2 | 0.181 | 0.966 | 0.325 | -0.0134 | -0.0858 | 0.0599 | -0.0988 | 0.429
13 | C=C(CCCC)C(=O)CC[C@H](OC(=O)c1ccccc1-c1ccccc1C(=O)O)c1ccccc1OCCO | 0.166 | -2.31 | -0.171 | -0.378 | -0.814 | -0.0944 | 0.318 | 0.397 | 0.442 | 0.26
14 | O=C(CS)NCCCCCNC(=O)[C@@H]1C[C@@H]2C(=O)N[C@@H](Cc3ccccc3)C(=O)N2[C@@H]1c1cccc(OCCO)c1 | 1.41 | 0.266 | 0.705 | 1.94 | -0.0675 | -0.302 | -0.482 | -0.458 | 1.08 | 1.54
15 | [N-]=[N+]=NC[C@H](Cc1ccccc1)NC(=O)c1ccccc1 | -0.778 | 2.25 | -0.0257 | -0.334 | -0.203 | -0.0269 | -0.0146 | -0.293 | 0.363 | 0.0961
16 | O=C1O[C@H](c2ccccc2)[C@H](c2ccccc2)N2[C@H]1[C@@H](C(=O)Nc1nc3ccccc3s1)[C@]1(C(=O)Nc3ccc(C#CC4=CCCCC4)cc31)[C@H]2c1ccc(O)cc1 | 1.38 | -0.832 | 0.0561 | 1.18 | 0.366 | -0.0203 | 0.0465 | 0.178 | 1.17 | 1.4
17 | COC(=O)c1c2oc(c1C(=O)OC)C(=O)N1CCC[C@H]1Cn1nncc1CN(Cc1ccccc1)C(=O)N[C@H](CO)CC2 | 0.289 | 0.253 | 0.239 | 0.724 | 0.169 | -0.0738 | -0.221 | -0.296 | -0.285 | -0.524
18 | COc1ccc(C#Cc2ccc3c(c2)[C@]2(C(=O)N3)[C@H](C(=O)N3CCCCCCC3)[C@H]3C(=O)O[C@H](c4ccccc4)[C@H](c4ccccc4)N3[C@@H]2c2ccc(O)cc2)cc1 | 0.871 | -0.764 | 0.536 | 1.51 | 0.426 | 0.19 | 0.162 | 2.3 | 2.85 | 1.22
19 | C=C[C@H](C)[C@H](OC(=O)Nc1ccc(OC)cc1)c1ccc(OCCO)cc1 | -0.562 | 0.0055 | -2.08 | -1.39 | -0.0296 | -0.222 | -0.0553 | -0.142 | -0.18 | -1.79
20 | CC(C)CCC[C@@H](C)[C@H]1CC[C@@]2(C)C3=C(CC[C@]12C)[C@@]1(C)CC[C@H](OC(=O)c2ccccc2)C(C)(C)C1CC3 (stereo not given in full) | 0.359 | -0.313 | 0.593 | -0.0989 | -0.647 | -0.124 | -0.414 | -0.0252 | -0.251 | 0.261
21 | CN1C(=O)C2C=CC(C(O)c3cc(C(F)(F)F)cc(C(F)(F)F)c3)N(NC(=O)OC(C)(C)C)C2C1=O (stereo not given) | 1.38 | -1.24 | 0.106 | 2.45 | 0.666 | -0.0607 | -0.0626 | 2.04 | 1.48 | 1.23
22 | CCOC(=O)C1=C[C@@H](c2ccccc2)N(S(=O)(=O)c2ccc(C)cc2)[C@H]1c1ccccc1 | 0.0627 | 0.235 | -0.063 | 0.997 | 0.209 | -0.124 | -0.138 | 1.13 | -0.109 | 0.291
